# Test results as given in the supplement of paper PMC9694430.
# What was measured:
# Test in all cases: thermal shift delta Tm vs DMSO control; higher = stronger stabilization (binding)
# Conditions in all cases: 12.5 µM; protein concentration 2 µM
# [1] = test system: LOC_OS01G01410-cb001
# Method in brief: (§1)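 Rice kinase domain constructs were expressed in E. coli, purified, and tested by differential scanning fluorimetry with compound added in DMSO. Each well of a 96-well plate held 19.5 μl of 2 μM kinase in 100 mM potassium phosphate pH 7.5, 150 mM NaCl, 10% glycerol and 5 × SYPRO Orange, and fluorescence was read from 25°C to 95°C at 0.05°C/s. The melting temperature shift is the mean of triplicates, taken against protein with DMSO alone after Boltzmann fitting.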
# [2] = test system: LOC_OS01G02750-cb003
# Method in brief: as §1
# [3] = test system: LOC_OS01G10900-cb004
# Method in brief: as §1
# [4] = test system: LOC_OS01G13800-cb001
# Method in brief: as §1
# [5] = test system: LOC_OS01G14860-cb001
# Method in brief: as §1
# [6] = test system: LOC_OS01G21960-cb002
# Method in brief: as §1
# [7] = test system: LOC_OS01G39600-cb002
# Method in brief: as §1
# [8] = test system: LOC_OS01G48390-cb002
# Method in brief: as §1
# [9] = test system: LOC_OS01G51400-cb002
# Method in brief: as §1
# [10] = test system: T1, LOC_OS01G52050-cb004
# T1 sequence (whole entry): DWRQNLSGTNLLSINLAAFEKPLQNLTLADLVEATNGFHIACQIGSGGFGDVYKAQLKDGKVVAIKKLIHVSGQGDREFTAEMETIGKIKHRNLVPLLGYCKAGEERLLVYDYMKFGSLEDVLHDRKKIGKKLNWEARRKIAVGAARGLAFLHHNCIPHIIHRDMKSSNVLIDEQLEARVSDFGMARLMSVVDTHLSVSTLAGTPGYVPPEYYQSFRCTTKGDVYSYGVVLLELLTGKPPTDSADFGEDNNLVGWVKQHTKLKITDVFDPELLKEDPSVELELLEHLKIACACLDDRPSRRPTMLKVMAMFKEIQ
# Method in brief: as §1
SMILES,thermal shift delta Tm [1],thermal shift delta Tm [2],thermal shift delta Tm [3],thermal shift delta Tm [4],thermal shift delta Tm [5],thermal shift delta Tm [6],thermal shift delta Tm [7],thermal shift delta Tm [8],thermal shift delta Tm [9],thermal shift delta Tm [10]
CC(C)(C)c1cnc(CSc2cnc(NC(=O)C3CCNCC3)s2)o1,1.11 °C,10.9 °C,3.68 °C,0.5 °C,5.74 °C,0.34 °C,0.92 °C,6.3 °C,0.67 °C,0.49 °C
CC(C)Nc1cc(-c2c[nH]c(C(=O)N[C@H](CO)c3cccc(Cl)c3)c2)c(Cl)cn1,6.3 °C,1.26 °C,0.37 °C,0.75 °C,5.82 °C,1.37 °C,1.63 °C,1.24 °C,0.12 °C,2.18 °C
Cc1ccc2nc(NCCN)c3ncc(C)n3c2c1,0.42 °C,0.41 °C,1.16 °C,0.4 °C,0.19 °C,0.57 °C,-0.24 °C,1.79 °C,0.09 °C,0.5 °C
CCc1nc(-c2cccc(C)c2)c(-c2ccnc(NC(=O)c3ccccc3)c2)s1,0.24 °C,0.26 °C,0.38 °C,-0.71 °C,0.27 °C,-0.03 °C,0.93 °C,0.28 °C,0.2 °C,0.24 °C
CC1(COc2ccc3c(c2)ncn3-c2ccc3cccc(N4CCC(N)CC4)c3n2)COC1,1.38 °C,7.03 °C,1.43 °C,-0.87 °C,1.96 °C,3.78 °C,2.31 °C,0.25 °C,0.13 °C,11.9 °C
COc1cc(Nc2ncc(F)c(Nc3ccc4c(n3)N(COP(=O)(O)O)C(=O)C(C)(C)O4)n2)cc(OC)c1OC [Fostamatinib (R788)],1.98 °C,-0.16 °C,0.33 °C,-0.55 °C,4.38 °C,3.63 °C,9.1 °C,0.22 °C,0.49 °C,6.23 °C
O=C1NC(=O)C(=Cc2ccc(-c3ccc(F)cc3)o2)S1 (stereo in doubt),0.61 °C,1.08 °C,0.58 °C,0.53 °C,0.85 °C,1.54 °C,0.11 °C,0.58 °C,0.18 °C,0.58 °C
CCCCCCCCCCCCCCCCCCOP(=O)([O-])OC1CC[N+](C)(C)CC1 [Perifosine (KRX-0401)],-2.46 °C,-3.08 °C,-2.19 °C,-2.02 °C,-1.55 °C,-1.07 °C,-4.67 °C,-1.63 °C,-3.01 °C,-2.26 °C
O=C1c2c(O)cc(O)cc2OC(c2ccc(O)c(O)c2)C1O (stereo not given) [Taxifolin (Dihydroquercetin)],0.87 °C,0.83 °C,0.4 °C,0.01 °C,0.34 °C,0.61 °C,0.19 °C,0.17 °C,0.11 °C,0.49 °C
OCCn1cc(-c2ccc3c(c2)CC/C3=N\O)c(-c2ccncc2)n1,0.98 °C,-2.29 °C,0.31 °C,0.39 °C,0.01 °C,0.47 °C,0.93 °C,0.73 °C,0.39 °C,-0.04 °C
